{"source": "PubChem BioAssay AID504833", "about": "(Johns Hopkins Ion Channel Center, 2011)", "note": "About 2,200 (88%) of roughly 2,500 compounds were called active. So high a share suggests a set chosen from earlier hits. These entries were drawn from the full list. Unmarked numbers belong to inactive results.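 How the source made its calls: active means primary screen active, with duplicate mean activation above negative control mean plus 3 SD (cut at about 11% in these data); inactive means the rest.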"}
{"molecular_target": "High affinity choline transporter 1 (Homo sapiens) (UniProt Q9GZV3)", "sequence (Q9GZV3 whole entry, looked up)": "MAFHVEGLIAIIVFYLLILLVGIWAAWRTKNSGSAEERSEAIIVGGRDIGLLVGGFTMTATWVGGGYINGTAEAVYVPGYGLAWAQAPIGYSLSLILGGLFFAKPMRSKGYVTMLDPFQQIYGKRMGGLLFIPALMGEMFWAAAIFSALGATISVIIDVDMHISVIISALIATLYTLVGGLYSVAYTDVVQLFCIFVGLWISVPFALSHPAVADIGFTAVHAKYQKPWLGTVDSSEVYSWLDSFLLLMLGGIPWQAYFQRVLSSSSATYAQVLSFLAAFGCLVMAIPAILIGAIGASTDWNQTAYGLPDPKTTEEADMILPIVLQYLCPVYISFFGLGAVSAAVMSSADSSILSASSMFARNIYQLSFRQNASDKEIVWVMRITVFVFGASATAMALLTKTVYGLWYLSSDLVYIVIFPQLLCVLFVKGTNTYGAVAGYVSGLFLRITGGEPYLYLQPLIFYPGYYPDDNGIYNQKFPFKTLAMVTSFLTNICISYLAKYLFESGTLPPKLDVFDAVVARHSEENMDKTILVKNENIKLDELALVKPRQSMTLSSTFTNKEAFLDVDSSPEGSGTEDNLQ", "test": "CHT activators, confirmation, cell-based, membrane potential dye, duplicate (AID 504833)", "details": "CHT-expressing cells, membrane potential dye fluorescence (FDSS); at 10 µM; hits give high values; % of choline EC20–EC90 response window; HEK293 expressing CHT LV-AA mutant; choline added at its EC20"}
{"smiles": "O=C(C1=C(O)C(=O)N(Cc2ccccc2)C1c1ccco1)c1ccco1", "note": "(configuration not stated)", "activation": "9.6%"}
{"smiles": "O=C(COC(=O)C1CCN(S(=O)(=O)c2ccc3c(c2)OCCO3)CC1)Nc1ccccc1OC(F)F", "activation": "4.44%"}
{"smiles": "N#C/C(=C\\c1ccc(-c2cccc([N+](=O)[O-])c2)o1)C(=O)NCCN1CCOCC1", "activation": "15.6% (active)"}
{"smiles": "N#Cc1ccc(/C=C2\\CCn3c2nc2cc(C(=O)O)ccc2c3=O)cc1", "activation": "48.6% (active)"}
{"smiles": "COc1ccc(CC2c3cc(OC)c(OC)cc3CC[N+]2(C)CCC(=O)OCCCCCOC(=O)CC[N+]2(C)CCc3cc(OC)c(OC)cc3C2Cc2ccc(OC)c(OC)c2)cc1OC", "note": "(configuration not stated)", "activation": "35.7% (active)"}
{"smiles": "CC(Nc1nc(N2CCN(CCO)CC2)nc2ccccc12)c1ccccc1", "note": "(configuration not stated)", "activation": "24.3% (active)"}
{"smiles": "COc1ccc(C(O)(C2CCCCC2)C(CN2CCCC2)c2ccccc2)cc1", "note": "(configuration not stated)", "activation": "35.9% (active)"}
{"smiles": "CN(C)c1cc(N)c2ccccc2n1", "note": "(tested in a mixture with another compound)", "activation": "67.2% (active)"}
{"smiles": "CC(C)(C)Nc1nc(-c2ccccn2)nc2ccccc12", "activation": "57.4% (active)"}
{"smiles": "COc1cc2nc(N3CCN(C(=O)[C@@H]4CCCO4)CC3)nc(N)c2cc1OC", "activation": "43% (active)"}
{"smiles": "Cn1c(=O)n(C)c2cc(C(=O)Nc3ccc4c(c3)OCO4)ccc21", "activation": "43.2% (active)"}
{"smiles": "O=C(NCCC1=CCCCC1)C1CCN(Cc2cnn(-c3ccccc3)c2-n2cccc2)CC1", "activation": "29.7% (active)"}
{"smiles": "O=[N+]([O-])c1ccc(N2CCNCC2)cc1NCc1cccnc1", "activation": "52.9% (active)"}
{"smiles": "Cc1ccc(C(=O)C[n+]2cc(-c3ccccc3)n3c2CCCCC3)cc1", "activation": "43.1% (active)"}
{"smiles": "CCN1/C(=C/c2ccc3ccc(C)cc3[n+]2CC)Sc2ccccc21", "activation": "3.38%"}
{"smiles": "Cc1ccc(-n2c(SCC(=O)N3c4ccccc4Sc4ccccc43)nnc2-c2ccncc2)cc1", "activation": "21.6% (active)"}
{"smiles": "Cc1ccc(C(=O)c2ccc(N3CCN(C)CC3)c([N+](=O)[O-])c2)cc1", "activation": "9.27%"}
{"smiles": "CCN1CCN(c2ccc([N+](=O)[O-])cc2C(=O)c2ccc(Cl)cc2)CC1", "activation": "50.4% (active)"}
{"smiles": "CN(C)c1cc[n+](Cc2ccccc2)cc1", "activation": "50.2% (active)"}
{"smiles": "N=c1c2c3c(sc2ncn1CCCN1CCOCC1)CCCCC3", "activation": "72.9% (active)"}
{"smiles": "N=c1c2c3c(sc2ncn1N)CCCCC3", "activation": "42.9% (active)"}
{"smiles": "COc1ccc([N+](=O)[O-])cc1N(CC(O)CN(CC(C)C)CC(C)C)S(=O)(=O)c1ccc(C)cc1", "note": "(configuration not stated)", "activation": "37.9% (active)"}
{"smiles": "Cc1nc2ccccc2c2oc(C(=O)NCCCN3CCC(C)CC3)cc12", "activation": "13.8% (active)"}
{"smiles": "O=C(c1ccccc1F)N(Cc1ccccc1)Cc1ccccc1", "activation": "34.5% (active)"}
{"smiles": "CCN(CC)CCCNC(=O)c1cn(C)c2ccc(S(=O)(=O)N(C)C3CCCCC3)cc2c1=O", "activation": "32.9% (active)"}
{"smiles": "CCN(CC)CCC(c1cc(OC)c(OC)c(OC)c1)c1c(OC)cc(OC)c2c(-c3ccccc3)cc(=O)oc12", "note": "(configuration not stated)", "activation": "27.1% (active)"}
{"smiles": "COc1ccc(Nc2cc(C)nc(-n3nc(C)cc3C)n2)cc1", "activation": "12.6% (active)"}
{"smiles": "O=Cc1ccc(OCc2cn3ccccc3n2)cc1", "activation": "38.8% (active)"}
{"smiles": "Cc1cc2c(cc1C)[n+](C)cn2CC(O)COCC1CC=CCC1", "note": "(configuration not stated)", "activation": "80.5% (active)"}
{"smiles": "COc1ccccc1NC(=O)C1=C(C)Nc2nc3ccccc3n2C1c1cccs1", "note": "(configuration not stated)", "activation": "17.7% (active)"}
{"smiles": "Cc1cc(=O)oc2cc(OCCC[n+]3ccccc3)ccc12", "activation": "61.4% (active)"}
{"smiles": "O=C(CCC1CCN(C(=O)c2cccc(Cl)c2F)CC1)Nc1ccccc1", "activation": "24.5% (active)"}
